# Experimental data from the supplement of paper PMC8728848.
# About 410 targets per protein were measured; listed, in parts, are those with the strongest signals and a random draw of the rest.
# What was measured:
# Assay in all cases: glycan array binding signal (z-score within array); higher = stronger binding
# Details in all cases: glycan notation: IUPAC condensed, linker removed
# [1] = target: Fuc(a1-2)Gal(b1-3)GalNAc(b1-4)[Neu5Ac(a2-3)]Gal(b1-4)Glc
# Procedure, shortened: (§1)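 The binding signal is a Z-score computed within each array and averaged over linkers. Arrays of the same protein sequence at different concentrations or buffers were also averaged together. Data originate from 3228 arrays in the Consortium for Functional Glycomics database, kept only where the protein sequence was available.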
# [2] = target: Fuc(a1-2)Gal(b1-4)GlcNAc
# Procedure, shortened: as §1
# [3] = target: Fuc(a1-2)Gal(b1-4)GlcNAc(b1-2)Man(a1-3)[Fuc(a1-2)Gal(b1-4)GlcNAc(b1-2)Man(a1-6)]Man(b1-4)GlcNAc(b1-4)[Fuc(a1-6)]GlcNAc
# Procedure, shortened: as §1
# [4] = target: Fuc(a1-2)[Gal(a1-3)]Gal(b1-3)GlcNAc
# Procedure, shortened: as §1
# [5] = target: Fuc(a1-2)[Gal(a1-3)]Gal(b1-3)GlcNAc(b1-6)GalNAc
# Procedure, shortened: as §1
# [6] = target: Fuc(a1-2)[GalNAc(a1-3)]Gal(b1-4)GlcNAc(b1-2)Man
# Procedure, shortened: as §1
# [7] = target: Fuc(a1-2)[GalNAc(a1-3)]Gal(b1-4)GlcNAc(b1-2)Man(a1-3)[Fuc(a1-2)[GalNAc(a1-3)]Gal(b1-4)GlcNAc(b1-2)Man(a1-6)]Man(b1-4)GlcNAc(b1-4)[Fuc(a1-6)]GlcNAc
# Procedure, shortened: as §1
# [8] = target: Fuc(a1-3)[Gal(b1-4)]GlcNAc(b1-6)[Gal(b1-3)GlcNAc(b1-3)]Gal(b1-4)Glc
# Procedure, shortened: as §1
# [9] = target: Gal(a1-3)Gal(b1-4)GlcNAc(b1-6)GalNAc
# Procedure, shortened: as §1
# [10] = target: Gal(b1-3)Gal(b1-4)GlcNAc
# Procedure, shortened: as §1
# [11] = target: Gal(b1-3)GalNAc(b1-4)[Neu5Ac(a2-3)]Gal(b1-4)Glc
# Procedure, shortened: as §1
# [12] = target: Gal(b1-4)Glc
# Procedure, shortened: as §1
# [13] = target: Gal(b1-4)GlcNAc(a1-6)Gal(b1-4)GlcNAc
# Procedure, shortened: as §1
# [14] = target: Gal(b1-4)GlcNAc(b1-2)Man(a1-3)[Gal(b1-4)GlcNAc(b1-2)Man(a1-6)][Gal(b1-4)GlcNAc(b1-4)]Man(b1-4)GlcNAc(b1-4)[Fuc(a1-6)]GlcNAc
# Procedure, shortened: as §1
# [15] = target: Gal(b1-4)GlcNAc(b1-2)Man(a1-6)[GlcNAc(b1-2)Man(a1-3)]Man(b1-4)GlcNAc(b1-4)GlcNAc
# Procedure, shortened: as §1
# [16] = target: Gal(b1-4)GlcNAc(b1-3)Gal(b1-4)GlcNAc(b1-2)Man(a1-3)[Gal(b1-4)GlcNAc(b1-3)Gal(b1-4)GlcNAc(b1-2)Man(a1-6)]Man(b1-4)GlcNAc(b1-4)GlcNAc
# Procedure, shortened: as §1
# [17] = target: Gal(b1-4)GlcNAc(b1-3)Gal(b1-4)GlcNAc(b1-2)[Gal(b1-4)GlcNAc(b1-3)Gal(b1-4)GlcNAc(b1-6)]Man(a1-6)[Gal(b1-4)GlcNAc(b1-3)Gal(b1-4)GlcNAc(b1-2)Man(a1-3)]Man(b1-4)GlcNAc(b1-4)[Fuc(a1-6)]GlcNAc
# Procedure, shortened: as §1
# [18] = target: Gal(b1-4)GlcNAc(b1-3)Gal(b1-4)GlcNAc(b1-3)Gal(b1-4)GlcNAc(b1-3)Gal(b1-4)GlcNAc(b1-2)Man(a1-3)[Gal(b1-4)GlcNAc(b1-3)Gal(b1-4)GlcNAc(b1-3)Gal(b1-4)GlcNAc(b1-3)Gal(b1-4)GlcNAc(b1-2)Man(a1-6)]Man(b1-4)GlcNAc(b1-4)GlcNAc
# Procedure, shortened: as §1
# [19] = target: Gal(b1-4)GlcNAc(b1-3)Gal(b1-4)GlcNAc(b1-3)Gal(b1-4)GlcNAc(b1-3)Gal(b1-4)GlcNAc(b1-2)Man(a1-3)[Gal(b1-4)GlcNAc(b1-3)Gal(b1-4)GlcNAc(b1-3)Gal(b1-4)GlcNAc(b1-3)Gal(b1-4)GlcNAc(b1-2)Man(a1-6)]Man(b1-4)GlcNAc(b1-4)[Fuc(a1-6)]GlcNAc
# Procedure, shortened: as §1
# [20] = target: Gal(b1-4)GlcNAc(b1-3)Gal(b1-4)GlcNAc(b1-3)Gal(b1-4)GlcNAc(b1-3)Gal(b1-4)GlcNAc(b1-3)Gal(b1-4)GlcNAc(b1-2)Man(a1-3)[Gal(b1-4)GlcNAc(b1-3)Gal(b1-4)GlcNAc(b1-3)Gal(b1-4)GlcNAc(b1-3)Gal(b1-4)GlcNAc(b1-3)Gal(b1-4)GlcNAc(b1-2)Man(a1-6)]Man(b1-4)GlcNAc(b1-4)[Fuc(a1-6)]GlcNAc
# Procedure, shortened: as §1
# [21] = target: Gal3S(b1-4)Glc
# Procedure, shortened: as §1
# [22] = target: Glc(a1-4)Glc(a1-4)Glc(a1-4)Glc
# Procedure, shortened: as §1
# [23] = target: GlcNAc(b1-2)[GlcNAc(b1-6)]Man(a1-6)[GlcNAc(b1-2)Man(a1-3)]Man(b1-4)GlcNAc(b1-4)[Fuc(a1-6)]GlcNAc
# Procedure, shortened: as §1
# [24] = target: GlcNAc(b1-3)Gal(b1-4)GlcNAc(b1-2)[GlcNAc(b1-3)Gal(b1-4)GlcNAc(b1-6)]Man(a1-6)[GlcNAc(b1-3)Gal(b1-4)GlcNAc(b1-2)Man(a1-3)]Man(b1-4)GlcNAc(b1-4)GlcNAc
# Procedure, shortened: as §1
# [25] = target: GlcNAc(b1-3)Gal(b1-4)GlcNAc(b1-3)Gal(b1-4)GlcNAc(b1-2)Man(a1-3)[GlcNAc(b1-3)Gal(b1-4)GlcNAc(b1-3)Gal(b1-4)GlcNAc(b1-2)Man(a1-6)]Man(b1-4)GlcNAc(b1-4)GlcNAc
# Procedure, shortened: as §1
# [26] = target: GlcNAc(b1-3)Gal(b1-4)GlcNAc(b1-3)Gal(b1-4)GlcNAc(b1-2)[GlcNAc(b1-3)Gal(b1-4)GlcNAc(b1-3)Gal(b1-4)GlcNAc(b1-6)]Man(a1-6)[GlcNAc(b1-3)Gal(b1-4)GlcNAc(b1-3)Gal(b1-4)GlcNAc(b1-2)Man(a1-3)]Man(b1-4)GlcNAc(b1-4)[Fuc(a1-6)]GlcNAc
# Procedure, shortened: as §1
# [27] = target: GlcNAc(b1-3)Gal(b1-4)GlcNAc(b1-3)Gal(b1-4)GlcNAc(b1-3)Gal(b1-4)GlcNAc(b1-2)Man(a1-3)[GlcNAc(b1-3)Gal(b1-4)GlcNAc(b1-3)Gal(b1-4)GlcNAc(b1-3)Gal(b1-4)GlcNAc(b1-2)Man(a1-6)]Man(b1-4)GlcNAc(b1-4)[Fuc(a1-6)]GlcNAc
# Procedure, shortened: as §1
# [28] = target: GlcNAc(b1-3)Gal(b1-4)GlcNAc(b1-3)Gal(b1-4)GlcNAc(b1-3)Gal(b1-4)GlcNAc(b1-2)[GlcNAc(b1-3)Gal(b1-4)GlcNAc(b1-3)Gal(b1-4)GlcNAc(b1-3)Gal(b1-4)GlcNAc(b1-6)]Man(a1-6)[GlcNAc(b1-3)Gal(b1-4)GlcNAc(b1-3)Gal(b1-4)GlcNAc(b1-3)Gal(b1-4)GlcNAc(b1-2)Man(a1-3)]Man(b1-4)GlcNAc(b1-4)[Fuc(a1-6)]GlcNAc
# Procedure, shortened: as §1
# [29] = target: GlcNAc(b1-3)GalNAc
# Procedure, shortened: as §1
# [30] = target: GlcNAc(b1-3)[GlcNAc(b1-4)][GlcNAc(b1-6)]GlcNAc
# Procedure, shortened: as §1
binder,measurement,setting,value
Pwp6 (Candida glabrata) (protein) MGSSHHHHHHSSGLVPRGSHMASANLPKLTNICQIPDNVKKTSGFKGEIRRIGLFPPGGDYTYLLKFPSTGSTASDTISLTTKPQLSTSGWFPSLFGHTYFIKADLLVYMVAYFVPTETGEYTFKLVNSDDAAVMYVGNPSAFPCGSIDTWPEPRKEDINVCDKISASTKLYMEKGLAYPVRLVWYNGGGDGQFNAQFIDPSGTTHTDWNGYVWQYDACTDCDYK,glycan array binding signal (z-score),[1],-0.318
same,glycan array binding signal (z-score),[2],-0.848
same,glycan array binding signal (z-score),[3],0.09
same,glycan array binding signal (z-score),[4],-0.701
same,glycan array binding signal (z-score),[5],-0.097
same,glycan array binding signal (z-score),[6],-0.201
same,glycan array binding signal (z-score),[7],0.167
same,glycan array binding signal (z-score),[8],-0.265
same,glycan array binding signal (z-score),[9],0.221
same,glycan array binding signal (z-score),[10],-0.617
same,glycan array binding signal (z-score),[11],-0.134
same,glycan array binding signal (z-score),[12],-0.681
same,glycan array binding signal (z-score),[13],-0.631
same,glycan array binding signal (z-score),[14],-0.334
same,glycan array binding signal (z-score),[15],0.606
same,glycan array binding signal (z-score),[16],2.96
same,glycan array binding signal (z-score),[17],0.465
same,glycan array binding signal (z-score),[18],5.06
same,glycan array binding signal (z-score),[19],3.31
same,glycan array binding signal (z-score),[20],1.2
same,glycan array binding signal (z-score),[21],-0.252
same,glycan array binding signal (z-score),[22],-0.556
same,glycan array binding signal (z-score),[23],0.023
same,glycan array binding signal (z-score),[24],2.94
same,glycan array binding signal (z-score),[25],3.63
same,glycan array binding signal (z-score),[26],3.3
same,glycan array binding signal (z-score),[27],3.79
same,glycan array binding signal (z-score),[28],3.71
same,glycan array binding signal (z-score),[29],-0.863
same,glycan array binding signal (z-score),[30],-0.466
